Assay results: PubChem BioAssay (NCI)
Compounds without any hit were thinned out: in the full panel of roughly 83,000, 20% have a hit.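 Treatment: one concentration, 48 hours, 96-well format. Scoring: percent growth, with anything below 10 considered active.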 A number with no mark means an inactive call. Calls of active or inactive are those of the source.

Test system: ACHN renal
Experiment: NCI-60 one-dose screen, 48 h (100 = growth as untreated, 0 = no growth, -100 = all killed)
Details: 10 µM unless noted

Compound	growth
CCN(CC)CCOc1ccccc1-n1c(C)ccc1-c1ccccc1	105%
Cn1cc(-c2csc(-c3c[nH]c4ncccc34)n2)c2cc(Br)cnc21	29.6%
COc1ccc(/C=C2\NC(=S)NC2=O)cc1	94%
Nc1ccccc1-c1ccc([N+](=O)[O-])cc1	46.1%
Cc1cc(NC(=O)c2ccc(N)cc2)ccc1N=Nc1ccc2c(O)c(N=Nc3ccc(Cl)c(S(=O)(=O)O)c3)c(S(=O)(=O)O)cc2c1	71.5%
CC[N+](CC)(CCOCCOCC[N+](CC)(CC)Cc1ccc([N+](=O)[O-])cc1)Cc1ccc([N+](=O)[O-])cc1	102%
CCC(c1ccccc1)c1noc(CCN(CC)CC)n1 (centres undefined)	101%
CC(=O)Nc1ccc2c(c1)Cc1c(F)c(F)c(F)c(F)c1-2	87.5%
OC(Cc1cccnc1)c1ccccc1 (centres undefined)	101%
C/C(=N/N=C(N)N)c1ccc(N)cc1	102%
O=C(O)c1ccccc1C(=O)OC1CCCC2CCCC21 (centres undefined)	103%
CN1CCCC1c1cccnc1 (centres undefined)	99%
COc1c(O)cc2oc3cc(O)c(CC=C(C)C)c(O)c3c(=O)c2c1C/C=C(\C)CCC=C(C)C	22.6%
Nc1nc(SCc2ccccc2Cl)c(-c2ccccc2)c(SCc2ccccc2Cl)n1	91.4%
CO[C@H]1/C=C/O[C@@]2(C)Oc3c(C)c(O)c4c(O)c(c(/C=N/N5C(C)CN(Cc6ccccc6)CC5C)c(O)c4c3C2=O)NC(=O)/C(C)=C\C=C\[C@H](C)[C@H](O)[C@@H](C)[C@@H](O)[C@@H](C)[C@H](OC(C)=O)[C@@H]1C (some centres undefined)	70.1%
CCOC(=O)C(C(C)=O)c1nc2sc3cc(Cl)ccc3n2c(=N)c1C#N (centres undefined)	109%
COc1ccc(-c2nn(-c3cccc(Cl)c3)cc2C2CC(c3ccccc3)=NN2C(C)=O)cc1 (centres undefined)	15.1%
CCS(=O)(=O)OCCCl	99.3%
O=C1Nc2ccc(F)cc2/C1=C/c1nc(-c2ccc(F)cc2)n2ccccc12	94%

Compound	growth
Cc1c(C(N)=O)sc2ncn(Cc3ccccc3)c(=O)c12	99.6%
Nc1nc2ncc(CCNc3ccc(C(=O)NC(CCC(=O)O)C(=O)O)cc3)nc2c(=O)[nH]1 (centres undefined)	103%
COc1cccc2c1C(=O)c1c(O)c3c(c(O)c1C2=O)C[C@@](O)(/C(C)=N/NC(=O)c1cccc([N+](=O)[O-])c1)C[C@@H]3OC1CC(N)C(O)C(C)O1 (some centres undefined)	-62.6% (active)
NC(=O)NN=C(C1CC1)C1CC1	95.4%
C[n+]1ccc(Nc2ccc(NC(=O)c3ccc(Nc4cc[n+](C)c5ccc(N)cc45)cc3)cc2)cc1	100%
COc1cc(OC)c2cc(C(=O)O)c(=O)oc2c1	107%
CCOc1ccccc1C(=O)OCC(=O)Nc1cccc(S(=O)(=O)N(C)C)c1	121%
S=C(Nc1ccc(C2=NCCN2)cc1)Nc1ccc(C2=NCCN2)cc1	99.2%
S=c1[nH]nc2sc3ccccc3n12	99.2%
Cn1c(N)c(N=O)c(=O)[nH]c1=O	100%
Cc1ccc(C(=O)Nc2ccc(Cl)cc2C(=O)NCc2ccccc2)cc1	86.4%
O=[N+]([O-])c1ccc2c(c1)S(=O)c1cc([N+](=O)[O-])ccc1N2	96.7%
Nc1ccc2c3c(cccc13)-c1ccccc1-2	95.2%
CC(c1cc(Cl)ccc1O)c1cc(Cl)ccc1O	41.4%
Nc1ccc2c(c1)/C(=N/O)c1cc([N+](=O)[O-])ccc1-2	58.7%
Nc1cc(Cl)c(S(N)(=O)=O)cc1S(N)(=O)=O	101%
O=C(CSc1nc2c(n1Nc1ccccc1)-c1ccccc1SC2)Nc1nc(-c2ccc(Cl)cc2)cs1	96.5%
Cc1cc(O)c2c(c1)C[C@H]1[C@@H]3CC[C@H]4CC(=O)CC[C@]4(C)[C@H]3CC(=O)[C@]21C	94.7%

Test system: CAKI-1 renal
Experiment: as above
Details: 10 µM unless noted

Compound	growth
CCN(CC)CCOc1ccccc1-n1c(C)ccc1-c1ccccc1	85.1%
Cn1cc(-c2csc(-c3c[nH]c4ncccc34)n2)c2cc(Br)cnc21	12.5%
COc1ccc(/C=C2\NC(=S)NC2=O)cc1	98.7%
Nc1ccccc1-c1ccc([N+](=O)[O-])cc1	30.3%
Cc1cc(NC(=O)c2ccc(N)cc2)ccc1N=Nc1ccc2c(O)c(N=Nc3ccc(Cl)c(S(=O)(=O)O)c3)c(S(=O)(=O)O)cc2c1	87.1%
CC[N+](CC)(CCOCCOCC[N+](CC)(CC)Cc1ccc([N+](=O)[O-])cc1)Cc1ccc([N+](=O)[O-])cc1	93.7%
CCC(c1ccccc1)c1noc(CCN(CC)CC)n1 (centres undefined)	94.1%
CC(=O)Nc1ccc2c(c1)Cc1c(F)c(F)c(F)c(F)c1-2	86.6%
OC(Cc1cccnc1)c1ccccc1 (centres undefined)	119%
C/C(=N/N=C(N)N)c1ccc(N)cc1	38%
O=C(O)c1ccccc1C(=O)OC1CCCC2CCCC21 (centres undefined)	93.1%
CN1CCCC1c1cccnc1 (centres undefined)	120%
COc1c(O)cc2oc3cc(O)c(CC=C(C)C)c(O)c3c(=O)c2c1C/C=C(\C)CCC=C(C)C	79.3%
Nc1nc(SCc2ccccc2Cl)c(-c2ccccc2)c(SCc2ccccc2Cl)n1	79.6%
CO[C@H]1/C=C/O[C@@]2(C)Oc3c(C)c(O)c4c(O)c(c(/C=N/N5C(C)CN(Cc6ccccc6)CC5C)c(O)c4c3C2=O)NC(=O)/C(C)=C\C=C\[C@H](C)[C@H](O)[C@@H](C)[C@@H](O)[C@@H](C)[C@H](OC(C)=O)[C@@H]1C (some centres undefined)	117%
CCOC(=O)C(C(C)=O)c1nc2sc3cc(Cl)ccc3n2c(=N)c1C#N (centres undefined)	91.6%
COc1ccc(-c2nn(-c3cccc(Cl)c3)cc2C2CC(c3ccccc3)=NN2C(C)=O)cc1 (centres undefined)	53%
CCS(=O)(=O)OCCCl	104%
O=C1Nc2ccc(F)cc2/C1=C/c1nc(-c2ccc(F)cc2)n2ccccc12	101%

Compound	growth
Cc1c(C(N)=O)sc2ncn(Cc3ccccc3)c(=O)c12	-1.53% (active)
Nc1nc2ncc(CCNc3ccc(C(=O)NC(CCC(=O)O)C(=O)O)cc3)nc2c(=O)[nH]1 (centres undefined)	114%
COc1cccc2c1C(=O)c1c(O)c3c(c(O)c1C2=O)C[C@@](O)(/C(C)=N/NC(=O)c1cccc([N+](=O)[O-])c1)C[C@@H]3OC1CC(N)C(O)C(C)O1 (some centres undefined)	-47.4% (active)
NC(=O)NN=C(C1CC1)C1CC1	103%
C[n+]1ccc(Nc2ccc(NC(=O)c3ccc(Nc4cc[n+](C)c5ccc(N)cc45)cc3)cc2)cc1	94.5%
COc1cc(OC)c2cc(C(=O)O)c(=O)oc2c1	85.9%
CCOc1ccccc1C(=O)OCC(=O)Nc1cccc(S(=O)(=O)N(C)C)c1	95.2%
S=C(Nc1ccc(C2=NCCN2)cc1)Nc1ccc(C2=NCCN2)cc1	93.9%
S=c1[nH]nc2sc3ccccc3n12	110%
Cn1c(N)c(N=O)c(=O)[nH]c1=O	108%
Cc1ccc(C(=O)Nc2ccc(Cl)cc2C(=O)NCc2ccccc2)cc1	77.7%
O=[N+]([O-])c1ccc2c(c1)S(=O)c1cc([N+](=O)[O-])ccc1N2	98.8%
Nc1ccc2c3c(cccc13)-c1ccccc1-2	69.4%
CC(c1cc(Cl)ccc1O)c1cc(Cl)ccc1O	84.9%
Nc1ccc2c(c1)/C(=N/O)c1cc([N+](=O)[O-])ccc1-2	46.6%
Nc1cc(Cl)c(S(N)(=O)=O)cc1S(N)(=O)=O	107%
O=C(CSc1nc2c(n1Nc1ccccc1)-c1ccccc1SC2)Nc1nc(-c2ccc(Cl)cc2)cs1	72.8%
Cc1cc(O)c2c(c1)C[C@H]1[C@@H]3CC[C@H]4CC(=O)CC[C@]4(C)[C@H]3CC(=O)[C@]21C	83.9%
